# Screens from PubChem.
# HCMV inh = human cytomegalovirus inhibition; HFF cells, HCMV-luciferase reporter, 72 h; active compounds read low; activity change, negative = inhibition, % at 57.5 µM; actives 4.5% (n = 410,000); AID 1259415; in the data active = activity change below about -60%; inconclusive = no clear call, values can overlap the other calls; inactive = above about -39%; note: % is set by controls: 0 for no effect and ±100 for the full control effect
#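 Screen run at 2 compound doses on HFFs infected with reporter HCMV, MOI 1 PFU/cell. Luciferase activity from cell lysates at 72 h post infection gave inhibition relative to buffer-only and Salinomycin wells.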
# Cycloheximide cs = counter-screen hit for Shiga toxin inhibitors, cycloheximide; cell reporter, cycloheximide protein synthesis inhibition counterscreen; max response, %; actives 12% (n = 300,000); AID 2314; in the data active = max response mostly above about 13%, no sharp cut-off; inactive = mostly below about 14%; note: read at 38.3 µM for the half of the compounds with a filed dose; 0% is about no effect
# Pf growth 48h = inhibits P. falciparum growth in the first generation, 48 h; Potency, µM (titrated, usually from 28.7 µM), inactives show at the highest dose activity change, negative = inhibition, actives largely listed as inhibitors; P. falciparum luciferase growth in erythrocytes, 48 h; actives 5.9% (n = 310,000); note: potency is the fitted concentration of half-maximal effect; % is set by controls: 0 for no effect and ±100 for the full control effect
#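 A one-generation exposure of luciferase-tagged malaria parasites in RPMI 1640/Albumax erythrocyte culture, 37 C and 5% CO2. Inhibition is inferred from decreased luminescence after adding detection reagent.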
# Shiga toxin inh = Shiga toxin inhibition | Vero cells, Shiga toxin protein synthesis inhibition reporter | inhibition, % at 38.7 µM | actives 9.2% (n = 290,000) | AID 2315; in the data active = inhibition mostly above about 28%, no sharp cut-off; inactive = mostly below about 43%; note: 0% is about no effect
# HCV inhibitor = blocks hepatitis C virus. actives 3.4% (n = 340,000). Huh7.5.1 HCVcc-Cre infection, luciferase reporter, 44 h. Potency, µM (highest dose often 41.8 µM), without a hit: at the highest dose activity change, negative = inhibition, usual class: inhibitors; note: potency is the fitted concentration of half-maximal effect; % is set by controls: 0 for no effect and ±100 for the full control effect
#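 Compounds are dispensed onto cells plated 4 h earlier at 1,000 per well, with HCVcc-Cre virus (about 0.5 moi) added next. Following 44 h of culture, luminescent signal is measured for 15 sec after 15 min with substrate at room temperature.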
# Pf growth 96h = inhibits malaria parasite growth, 96 h; P. falciparum luciferase reporter growth, 96 h; Potency, µM (highest dose often 28.7 µM), for the others: at the highest dose activity change, negative = inhibition, usual class: inhibitors; actives 6.9% (n = 320,000); note: potency is the fitted concentration of half-maximal effect; % is set by controls: 0 for no effect and ±100 for the full control effect
#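 Two-generation exposure (96 h) targets delayed-death phenotype. Reporter parasites carrying integrated firefly luciferase, in red cells at 2% hematocrit and 0.05% parasitemia final, kept at 37 C, 5% CO2; luminescence loss indicates inhibition.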
# Active calls of the source: *; i = inactive; ? = inconclusive; . = not tested or not shown; [ ] = dose if it differs, or a comment. Rows were chosen to be rich in hits. Some 21% of all compounds tested hit in one or more screens of this group. Unless noted, calls come from the whole dose curve; as a rule, active = well fitted inhibition curve with a large enough effect; inconclusive = small, poorly fitted or top-dose-only effect, or another doubt; inactive = no such curve, though single readings can be large or run the other way.
SMILES,HCMV inh,Cycloheximide cs,Pf growth 48h,Shiga toxin inh,HCV inhibitor,Pf growth 96h
COc1cc2oc3cc(C#Cc4ccc(N)cc4)ccc3c(=O)c2cc1OC,-4,.,.,.,?,.
CCC(c1nnnn1Cc1ccccc1)N1CCC(n2c(=O)[nH]c3ccccc32)CC1 (stereo unspecified),-61*,.,.,.,.,.
COC(=O)N/N=C(C)/C=C/c1ccccc1,22,.,.,.,15%,.
CCOC(=O)CC1C(=O)NC2CCCCC2N1C(=O)Nc1ccc(Cl)cc1 (stereo unspecified),87,28*,-1%,20,1%,.
CCN(CC)CCNC(=O)C(=O)Nc1ccc2c(c1)N(S(=O)(=O)c1cccs1)CCC2,-23,.,15µM*,.,?,?
CCC(=O)Nc1cccc(NC(=O)CSc2nnnn2Cc2ccccc2)c1,-27,-6,27%,-23,-4%,2.1µM*
COc1ccc(OC)c(C2C=C(C34CC5CC(CC(C5)C3)C4)NC(=S)N2)c1 (stereo unspecified),?,0,8.3µM*,-7,2.5µM*,2.6µM*
COC(=O)c1ccc(C)c(NS(=O)(=O)c2cn(C)nc2C)c1,81,1,9%,-5,14%,9%
Nc1cccc(Oc2cnccn2)c1,16,-3,.,-6,12%,0%
COc1ccc(NC(=O)/C=C/c2cccc(C(F)(F)F)c2)cn1,-32,7,?,-2,11µM*,?
Cn1ccsc1=NC(=O)c1ccc(OC(F)(F)F)cc1,132,36*,47%,83*,-1%,80%
COc1ccc(S(=O)(=O)N(C)CC(=O)Nc2ccc3c(c2)OCO3)cc1OC,10,7.8*,3%,16,?,-3%
C[C@H](O)Cn1cnc2c1c(=O)n(C)c(=O)n2C,.,.,8%[12.8 µM],.,.,11%[12.8 µM]
Cc1ccc(C)c(-c2ccc(C(=O)O)o2)c1,.,23,.,i,.,.
C/C(=C\C(=O)c1ccc(Cl)s1)N(C)C,-26,12,8%,11,0%,41%
Cc1nc2c(=O)n(C)c(=O)[nH]c2n1Cc1ccccc1,30,37*,24%,20,16%,-4%
CN(C)C(=O)N1CCN(c2nc(-c3ccccc3)cs2)CC1,53,35*,2%,52*,-12%,17%
COc1ccc(C(=O)NNC2=C(C(=O)C(F)(F)F)CCC2)cc1,-9,27*,75%,48*,-28%,7%
CCOc1ccc2nc(N3CCC(C(=O)N4CCC5(CC4)OCCO5)CC3)sc2c1,33,41*,23%,119,?,47%
Cc1ccc2c(c1)[C@H]1[C@H](CO2)[C@H](c2ccccc2)[C@]2(C)C(=O)Nc3cc(Cl)ccc3C(=O)N12,.,.,8.3µM*,.,?,9.3µM*
COc1ccc(N(CC(=O)N/N=C(\C)c2ccccc2)S(=O)(=O)c2ccccc2)cc1,-2,-6,15%,-10,16%,-24%
CC(=O)Nc1cccc(-c2nc3ccccc3o2)c1,62,28*,0%,40*,5%,0%
Cc1c(C(=O)Nc2ccc3c(c2)CCC3)cccc1[N+](=O)[O-],2,95*,105%,125*,-12%,?
Cc1cc(NC(=O)C2CCCN(S(=O)(=O)c3cnc[nH]3)C2)ccc1Br (stereo unspecified),-3,-6,.,-7,-11%,4.1µM*
O=C(Nc1ccc(F)cc1F)c1ccc(S(=O)(=O)NCc2ccco2)cc1,0,.,.,.,-1%,.
SMILES,HCMV inh,Cycloheximide cs,Pf growth 48h,Shiga toxin inh,HCV inhibitor,Pf growth 96h
Cc1noc(C)c1-c1ccc2ncnc(NCC3CCCCN3C)c2c1 (stereo unspecified),-2,-7,4.1µM*,-2,.,2.3µM*
Cc1ccccc1NC(=O)N(C(C)C)C(C)C,6,-4,.,-15,-12%,9.3µM*
CN(C)/N=C/C=C1\CC/C(=C\c2ccc(F)c(F)c2)C1=O,-6,.,.,.,17%,.
COc1cccc2cc(C(=O)NCc3ccccc3Cl)c(=O)oc12,28,-2,36%,-2,8%,?
Cc1c(CCCl)c(Cl)n2c(nc3ccccc32)c1C#N,-99*,.,.,.,?,.
COc1cccc(C(=O)C2CCCN(C(=O)c3cccc(C#CC(C)(C)O)c3)C2)c1 (stereo unspecified),-34,12,?,50,-17%,12µM*
CC(C)n1c(SCC(=O)Nc2ccccc2N2CCOCC2)nc2c1c(=O)n(C)c(=O)n2C,18,-3,?,12,?,-23%
Cc1cc(C)cc(C(=O)N2CCCCC2)c1,-27,.,.,.,-1%,.
CCN(CC)c1ccc(NC(=O)CN2CCN(CC(=O)Nc3ccc(F)cc3)CC2)cc1,43,-3,?,-17,?,2.6µM*
CCOC(=O)C1(Cc2cccc(OC)c2)CCN(Cc2cnc(N)nc2)CC1,-27,-2,51%,-4,-6%,?
CC(C)CNc1ccc2c(c1)OC[C@H](C)NS2(=O)=O,3,.,.,.,.,.
O=C(/C=C/c1ccc2c(c1)OCO2)c1cccnc1,-38,22*,6%,29,18%,5%
Cc1ccc(O)c(NC(=S)NC(=O)/C=C/c2ccco2)c1,-11,47*,96%,67*,-5%,30%
COc1ccc(Cl)cc1-n1nnc(-c2nc(-c3ccccc3)no2)c1C,-6,.,.,.,.,.
Cc1n[nH]c(C)c1S(=O)(=O)N1CCN(S(=O)(=O)c2ccccc2C#N)CC1,63,.,-4%,.,28%,?
COc1ccc(OCC(O)Cn2ccnc2C)cc1 (stereo unspecified),11,1,9%,6,5%,?
Cc1ccc(C)c(NS(=O)(=O)c2cc3c4c(c2)CC(=O)N4CCC3)c1,-25,-4,10µM*,-3,?,3%
O=C(/C=C\Nc1ccc2c(c1)OCO2)c1ccc(Cl)s1,70,57*,487%,71*,2%,13%
Cc1ccnc(NC(=S)NC(=O)/C=C/c2ccco2)c1,89,70*,136%,138*,?,30%
